6 compounds from PubChem BioAssay (NCATS) can be followed below.

Assay [1] can be described thus: Cell Viability - MRC5 (AID 434; calls by dose curve;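 further: potency means the concentration at half of the fitted maximal effect; cells exposed to compound for 40 hours at 37 °C; potency reflects cytotoxicity seen as loss of intracellular ATP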). The note with it: MRC5 lung fibroblast viability, qHTS. The method in brief: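 Decrease in intracellular ATP, quantified by luciferase light output, reflects compound toxicity toward MRC5 cells exposed for 40 hr in complete culture medium. Concentration-response curves, scaled between DMSO and 100 uM tamoxifen, gave AC50 values.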

Assay [2] can be described thus: Cell Viability - SK-N-SH (AID 435; calls by dose curve;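 further: potency means the concentration at half of the fitted maximal effect; compound exposure lasted 40 h at 37 °C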). The note with it: SK-N-SH neuroblastoma cell viability qHTS. The essentials: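 Human neuroblastoma line, 40 h exposure at 37 °C, ATP quantified via luciferase luminescence; DMSO and 100 uM tamoxifen define 0 and 100% inhibition for AC50 fitting.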
A general note: qHTS replaces the single test concentration by a dilution series.

Assay [3] can be described thus: Cellular Toxicity (caspase-3) Jurkat (AID 655).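 Further: cells exposed to compound for 16 h at 37 °C before reading.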 The note with it: Jurkat caspase-3 activation, luminescence; caspase-3 activation: at 92.2 µM (top of the series), DMSO = 0%, tamoxifen = 100%. The essentials:
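qHTS in human Jurkat T-cell leukemia line: 16 hr compound treatment at 37 °C, caspase-3/7 activity measured by Caspase-Glo luminescence. AC50 derived from Hill equation.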

The nature of assay [4]: Cellular Toxicity (caspase-3) HUV-EC-C (AID 656).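 Further: cells exposed to compound for 16 h.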 The note with it: HUV-EC-C cells, caspase-3 activation (apoptosis), vehicle = 0, 100 µM tamoxifen = 100%; series mostly up to 92.2 µM. The essentials: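 Concentration-dependent caspase 3/7 induction was assessed in HUV-EC-C cells exposed for 16 hours. Data scaled between DMSO and tamoxifen (100 uM) controls.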
The target of assay [5] is Cytochrome P450 3A4 (Homo sapiens) (UniProt P08684). Nature of the assay: qHTS Assay for Inhibitors and Substrates of Cytochrome P450 3A4 (AID 884). Further: on the % scale 0 is the no-effect control and ±100 the full control effect; nearly all actives have a fitted effect of over 50% in size. The note with it: recombinant CYP3A4, Luciferin-PPXE luminescence; series mostly up to 57.1 µM. The essentials: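 Luminescent readout of luciferin produced by CYP3A4 (20 nM) dealkylation of Luciferin-PPXE, 25 uM (its KM). NADPH-driven reaction ran 60 min at RT after 10 min compound preincubation; data scaled to 57 uM ketoconazole as 100% inhibition.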

Assay [6] can be described thus: MultiTox-Fluor Cytotoxicity Assay - LYMP1-001 - Live Cells (AID 947).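 Further: 0% = DMSO only and full inhibition = tetraoctylammonium bromide control.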 The note with it: LYMP1-001 lymphoblastoid cells, live-cell protease fluorescence viability; series mostly up to 92.2 µM.
Assay [7] is described as follows: Cell Viability - LYMP1-002 - Assay at 16 hr (AID 948).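 Further: 0% = DMSO alone and full effect = 92 µM tetraoctylammonium bromide.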 The note with it: LYMP1-002 lymphoblastoid cell viability; series mostly up to 92.2 µM. The essentials:
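In this qHTS, lymphoblastoid LYMP1-002 cells (human) receive compounds for 16 hr at 37 C. Viability is taken from CellTiter-Glo ATP luminescence, and AC50 derives from standard Hill fits.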

Assay [8] is described as follows: Cell Viability - LYMP2-004 (AID 966).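 Further: cells exposed to compound for 24 h; nearly all actives have a fitted effect of over 65% in size.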 Further: potency means the concentration at half of the fitted maximal effect. The settings on record: LYMP2-004 lymphoblastoid cell viability, qHTS; series mostly up to 92.2 µM. The method in brief: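 qHTS cytotoxicity: human lymphoblastoid line, 24 hr compound treatment, 37 C, complete medium. Viability read as cellular ATP via luciferase luminescence; tetraoctylammonium bromide served as positive control.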

Assay [9] in a line: Cell Viability - LYMP2-019 (AID 973).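 Further: cells exposed to compound for 24 h at 37 °C; nearly all actives have a fitted effect of over 55% in size.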 Further: potency means the concentration at half of the fitted maximal effect. The settings on record: LYMP2-019 lymphoblastoid cell line viability; series mostly up to 92.2 µM. The method in brief: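 Cytotoxicity is scored as a concentration-dependent drop in cellular ATP after cells (2500/well) receive compound for 24 hr at 37 C. Tetraoctylammonium bromide serves as positive control.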
A short description of assay [10]: Cell Viability - LYMP2-007 (AID 979).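 Further: cells exposed to compound for 24 h before reading; nearly all actives have a fitted effect of over 60% in size.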 Further: potency means the concentration at half of the fitted maximal effect. The settings on record: LYMP2-007 lymphoblastoid cell viability; series mostly up to 92.2 µM. The method in brief: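 Cells are seeded at 2500 per well and rested 5 hr. Compounds are then added over a concentration series for 24 hr at 37 C. CellTiter-Glo is added for 30 min at room temperature before luminescence reading.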
A short description of assay [11]: Cell Viability - LYMP2-008 (AID 980). Further: nearly all actives have a fitted effect of over 60% in size. Further: potency means the concentration at half of the fitted maximal effect. The note with it: LYMP2-008 lymphoblastoid cell viability, qHTS; series mostly up to 92.2 µM. The method in brief:
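Cells seeded at 2500/well and rested 5 hr at 37 C; compounds added over a concentration range and incubated 24 hr at 37 C; CellTiter-Glo added, 30 min at room temperature; luminescence read and AC50 fitted with Hill model.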

Assay [12] in a line: Cell Viability - LYMP2-014 (AID 983).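 Further: cells exposed to compound for 24 h at 37 °C; nearly all actives have a fitted effect of over 50% in size.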 Further: potency means the concentration at half of the fitted maximal effect. The note with it: LYMP2-014 lymphoblastoid cells, viability qHTS; series mostly up to 92.2 µM. The essentials: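 Cells are plated at 2500/well and left 5 hr at 37 C. Compounds are added across a concentration range and incubated 24 hr at 37 C in complete medium. CellTiter-Glo is added, and luminescence is read after 30 min at room temperature.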

Assay [13] can be described thus: Cell Viability - LYMP2-018 (AID 985).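 Further: compound exposure lasted 24 hr at 37 °C; nearly all actives have a fitted effect of over 50% in size.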 Further: potency means the concentration at half of the fitted maximal effect. The settings on record: LYMP2-018 lymphoblastoid cells, viability (qHTS); series mostly up to 92.2 µM. The method in brief: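 Seed 2500 lymphoblastoid cells per well, incubate 5 hr at 37 C, add compound and incubate 24 hr at 37 C, add CellTiter-Glo, wait 30 min at room temperature, then read luminescence.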
Assay [14] is described as follows: Cell Viability - LYMP2-020 (AID 986).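 Further: cells exposed to compound for 24 h at 37 °C; nearly all actives have a fitted effect of over 55% in size.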 Further: potency means the concentration at half of the fitted maximal effect. The note with it: series mostly up to 92.2 µM. The method in brief:
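Seed 2500 cells per well and incubate 5 hr at 37 C. Add compounds at a concentration series and incubate 24 hr at 37 C. Add CellTiter-Glo, wait 30 min at RT, read luminescence, and fit a Hill curve for AC50.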

The nature of assay [15]: Cell Viability - LYMP2-026 (AID 989).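 Further: cells exposed to compound for 24 h at 37 °C; nearly all actives have a fitted effect of over 50% in size.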 Further: potency means the concentration at half of the fitted maximal effect. The settings on record: LYMP2-026 lymphoblastoid cell viability, qHTS; series mostly up to 92.2 µM. The method in brief: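 Cells are seeded at 2500 per well and held 5 hr at 37 C. Compounds are added in concentration series for 24 hr, then CellTiter-Glo reagent is applied and luminescence read.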
The nature of assay [16]: qHTS assay for small molecule antagonists of retinoid X receptor alpha signaling (AID 588546).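 Further: cells stimulated with 9-cis-retinoic acid as agonist; on the % scale 0 is the no-effect control and ±100 the full control effect.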 The settings on record: HEK293T RXRa-UAS-bla, beta-lactamase ratio, antagonist mode; measured here: W530 green channel, cytotoxicity proxy. The method in brief:
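Beta-lactamase reporter inhibition, read as CCF4 fluorescence ratio (ex 405, em 460/530 nm) after 2 h at RT. HEK293T UAS-bla cells, 2500/well, were stimulated with 9-cis-RA at 500 or 100 nM final alongside test compound for 18 h at 37 C.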

The target of assay [17] is Voltage-gated inwardly rectifying potassium channel KCNH2 (Homo sapiens) (UniProt Q12809). Nature of the assay: qHTS Assay for Small Molecule Inhibitors of the Human hERG Channel Activity (AID 588834). The note with it: U2OS BacMam hERG, FluxOR thallium flux fluorescence; series mostly up to 92.2 µM. The essentials:
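Homogeneous FluxOR thallium flux assay using hERG-expressing U2OS cells (BacMam). Compound treatment about 10 minutes preceded stimulation; reduced fluorescence taken as channel block.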

Assay [18] in a line: Cellular Toxicity (caspase-3) H-4-II-E (AID 663).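 Further: cells exposed to compound for 16 hr before readout.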 The settings on record: H-4-II-E rat hepatoma; Potency: caspase-3 activation; series mostly up to 92.2 µM. The essentials: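 Caspase 3/7 activation measured in H-4-II-E cells in complete culture medium after 16 hr treatment at 37 °C, using luciferase-coupled substrate readout; AC50 values come from Hill-equation fits of normalized concentration-response data.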

A short description of assay [19]: Cell Viability - LYMP2-015 (AID 971).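 Further: cells exposed to compound for 24 h; nearly all actives have a fitted effect of over 55% in size.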 Further: potency means the concentration at half of the fitted maximal effect. The settings on record: LYMP2-015 lymphoblastoid cell viability; series mostly up to 92.2 µM. The method in brief: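 Cells are seeded at 2500 per well and incubated 5 hr at 37 C. Compounds are added across a concentration series for 24 hr at 37 C. CellTiter-Glo is added, and luminescence is read after 30 min at room temperature.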

The nature of assay [20]: Cell Viability - LYMP2-022 (AID 987). Further: nearly all actives have a fitted effect of over 55% in size. Further: potency means the concentration at half of the fitted maximal effect. The settings on record: LYMP2-022 lymphoblastoid cell viability; series mostly up to 92.2 µM. The method in brief: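 Cells were seeded at 2500 per well, rested 5 hr at 37 C, and treated with titrated compounds for 24 hr at 37 C. Cellular ATP was then quantified by luciferase luminescence, and AC50 values were derived from Hill-modelled concentration-response curves.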

Each structure is given as a SMILES string. Where “and” joins values, the source holds several entries; their conditions need not be identical. Equal values may be shown once. Results filed as inconclusive are left out. Calls of active or inactive are those of the source. Unless noted, the call rests on the fitted dose curve; in most records, active means well fitted curve in the direction sought with a large enough effect; inconclusive means small, poorly fitted or top-dose-only effect, or another doubt; inactive means no such curve, though single readings can be large; an effect the other way counts as inactive or inconclusive.

Cytochrome P450 3A4 (Homo sapiens), sequence (P08684 whole entry, looked up): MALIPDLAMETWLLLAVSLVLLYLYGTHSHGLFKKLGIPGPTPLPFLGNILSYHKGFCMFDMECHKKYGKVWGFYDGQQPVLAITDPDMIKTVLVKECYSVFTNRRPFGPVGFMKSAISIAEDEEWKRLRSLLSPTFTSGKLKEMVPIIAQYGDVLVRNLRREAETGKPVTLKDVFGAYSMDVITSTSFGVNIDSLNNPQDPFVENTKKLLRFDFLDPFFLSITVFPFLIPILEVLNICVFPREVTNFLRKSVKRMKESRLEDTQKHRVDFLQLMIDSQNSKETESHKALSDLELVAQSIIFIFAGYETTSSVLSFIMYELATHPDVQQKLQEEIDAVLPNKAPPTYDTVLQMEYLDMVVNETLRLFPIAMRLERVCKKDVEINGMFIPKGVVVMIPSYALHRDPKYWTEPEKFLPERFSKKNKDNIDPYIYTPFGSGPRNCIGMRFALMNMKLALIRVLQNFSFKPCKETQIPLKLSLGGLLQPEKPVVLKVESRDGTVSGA
Voltage-gated inwardly rectifying potassium channel KCNH2 (Homo sapiens), sequence (Q12809 whole entry, looked up): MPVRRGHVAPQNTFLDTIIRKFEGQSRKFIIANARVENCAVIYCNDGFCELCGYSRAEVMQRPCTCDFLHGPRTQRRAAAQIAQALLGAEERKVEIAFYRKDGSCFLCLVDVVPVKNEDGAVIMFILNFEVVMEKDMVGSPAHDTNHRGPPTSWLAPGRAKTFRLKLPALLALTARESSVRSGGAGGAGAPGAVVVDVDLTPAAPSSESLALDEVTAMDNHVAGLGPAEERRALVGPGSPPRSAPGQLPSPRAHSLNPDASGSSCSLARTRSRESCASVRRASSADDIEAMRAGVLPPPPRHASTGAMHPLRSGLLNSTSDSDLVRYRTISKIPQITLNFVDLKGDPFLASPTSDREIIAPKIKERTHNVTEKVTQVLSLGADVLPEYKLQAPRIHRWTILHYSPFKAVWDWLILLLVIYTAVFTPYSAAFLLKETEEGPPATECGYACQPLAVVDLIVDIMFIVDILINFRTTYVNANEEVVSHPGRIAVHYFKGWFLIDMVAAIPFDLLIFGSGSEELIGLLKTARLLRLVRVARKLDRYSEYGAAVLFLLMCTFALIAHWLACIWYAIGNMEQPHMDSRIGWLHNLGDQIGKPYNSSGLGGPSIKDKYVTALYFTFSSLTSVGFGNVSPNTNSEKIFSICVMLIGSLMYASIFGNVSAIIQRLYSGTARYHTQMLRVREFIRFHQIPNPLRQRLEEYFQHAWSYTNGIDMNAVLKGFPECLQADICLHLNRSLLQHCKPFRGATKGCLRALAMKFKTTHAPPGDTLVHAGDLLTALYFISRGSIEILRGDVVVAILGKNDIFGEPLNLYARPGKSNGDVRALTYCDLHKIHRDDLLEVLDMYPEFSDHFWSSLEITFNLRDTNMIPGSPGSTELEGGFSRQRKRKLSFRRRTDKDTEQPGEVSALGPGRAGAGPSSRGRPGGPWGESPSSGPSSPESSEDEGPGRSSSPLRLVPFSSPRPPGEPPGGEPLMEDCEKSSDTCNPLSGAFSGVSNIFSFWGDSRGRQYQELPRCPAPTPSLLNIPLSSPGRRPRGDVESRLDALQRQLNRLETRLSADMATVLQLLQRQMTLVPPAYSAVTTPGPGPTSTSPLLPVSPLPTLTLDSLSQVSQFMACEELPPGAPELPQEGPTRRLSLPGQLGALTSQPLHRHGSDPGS

For the compound `Nc1cc(Cl)ccc1O`, the Potency in assay [1] and in assay [2] was > 92 µM (inactive) in each case. Further, the caspase-3 activation in [3] was 15.3% (inactive). Further, the compound was classed as inactive in assay [4], in assay [6] and in assay [7]. Further, the Potency result in assay [5], in assay [8], in assay [9], in assay [10], in [11] and in [12] was “inactive” in each case. For the same compound, the Potency result in [13], in assay [14], in [15] and in assay [17] was “inactive” throughout. For the same compound, the max response in [16] was -1.3%.

In the case of `ClCC(Cl)Cl`, the Potency in [1] and in assay [2] was > 92 µM (inactive) each time. For the same compound, the caspase-3 activation in [3] was 0.231% (inactive). The result in assay [4], in assay [6] and in assay [7] was inactive. Besides, the Potency result in assay [18], in assay [5], in assay [8], in assay [19], in assay [9] and in [10] was “inactive” each time. The Potency result in assay [11], in assay [12], in [13], in [14], in assay [20] and in assay [15] was “inactive” in each case. Besides, in assay [17], the Potency entry is “inactive”. Besides, the max response in assay [16] was 2.25%.

In the case of `Nc1ccc([N+](=O)[O-])cc1N`, the Potency in [1] and in assay [2] was > 92 µM (inactive) each time. Further, in assay [3], the caspase-3 activation is 17.7% (inactive). Moreover, the compound was called inactive in assay [4], in assay [6] and in [7]. Also, the Potency entry in assay [18], in [5], in assay [8], in [19], in [9] and in assay [10] was “inactive” each time. Also, the Potency entry in [11], in assay [12], in assay [13], in assay [14], in assay [20] and in assay [15] was “inactive” throughout. The Potency result in assay [17] was “inactive”. In addition, in [16], the max response is 7.14% and -1.85%.

Take `N#C/C=C/C#N`: the Potency in assay [1] is > 92 µM (inactive); in assay [2] it was 24.4 µM (active); in assay [8], 15.8 µM (active); in assay [19], 50.1 µM (active); in assay [9] it was 31.6 µM (active); in assay [10], 39.8 µM (active). Further, the Potency was 39.8 µM (active) in assay [11]; 39.8 µM (active) in assay [12]; 31.6 µM (active) in [13]; 31.6 µM (active) in assay [14]; 15.8 µM (active) in assay [20]; 39.8 µM (active) in [15]. In addition, in assay [3], the caspase-3 activation was -8.24% (inactive). The compound was called inactive in [4], in assay [6] and in assay [7]. The Potency entry in assay [18], in assay [5] and in assay [17] was “inactive” throughout.

In the case of `Oc1cc(Cl)c(Cl)c(Cl)c1Cl`, the caspase-3 activation in assay [3] was 80.5% (active). In addition, the result in assay [4], in assay [6] and in assay [7] was inactive. In addition, the Potency result in assay [18], in assay [8], in assay [19], in assay [9], in [10] and in [11] was “inactive” in each case. For the same compound, the Potency entry in assay [12], in assay [13], in [20], in [15] and in assay [17] was “inactive” throughout.

`CN(C)c1ccc(N=Nc2ccccc2)cc1`: the Potency in assay [1] and in assay [2] was > 92 µM (inactive) in each case. Moreover, the caspase-3 activation in assay [3] is -9.1% (inactive). Moreover, the call in [4], in assay [6] and in assay [7] was inactive. The Potency result in assay [18], in [5], in [8], in assay [9], in assay [10] and in [11] was “inactive” throughout. Moreover, the Potency result in [12], in assay [13], in [14], in assay [20], in assay [15] and in [17] was “inactive” each time. In addition, in assay [16], the max response is -11.2%.
